Measured values as given in a collection of fitness landscapes (doi:10.1038/s41467-024-54723-y).
Whole data set: some 18,000 sequences, median “TetR repression strength (sort-seq, GFP reporter)” near 0.23, cut for the highest 2% near 0.68. Only a selection was taken, and the highest values are over-represented in it overall.

Each sequence was assayed against TetR (class B, Tn10) (UniProt P04483) (assay: TetR repression strength (sort-seq, GFP reporter) (relative to tetO2 = 1); higher = stronger repression). Conditions: E. coli.
TetR (class B, Tn10), sequence (P04483 whole entry): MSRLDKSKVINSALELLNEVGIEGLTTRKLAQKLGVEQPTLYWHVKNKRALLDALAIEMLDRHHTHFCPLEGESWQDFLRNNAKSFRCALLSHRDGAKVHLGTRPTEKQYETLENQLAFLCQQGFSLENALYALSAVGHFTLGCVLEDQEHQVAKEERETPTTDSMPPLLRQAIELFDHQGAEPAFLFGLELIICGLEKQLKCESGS
In short: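 Repression strength was calculated by subtracting the read-weighted mean bin from the top bin index plus one and dividing by the unaltered operator's value. The plasmid library was low-copy in E. coli SIG10-MAX, with eight randomized operator positions between a constitutive promoter and sfGFP and constitutive TetR. Cultures grew 5 h at 37 °C in LB containing 50 µg/mL chloramphenicol before 10^6 cells were sorted by FACS into 13 fluorescence bins, each sequenced on Illumina. Three independent transformations were averaged for members having ≥30 reads in all replicates and a CV ≤0.5.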
TCCCTAGGAGTTAGGGAGA showed a TetR repression strength of 0.979. With TCCCGAACAGTAACGGAGA the TetR repression strength was 0.571. Sequence TCCCTGGCAGTTTGCGAGA has a TetR repression strength of 0.65. TCCCGTCCAGTGCTGGAGA showed a TetR repression strength of 0.212. Work on TCCCGTACAGTCGGGGAGA yielded a TetR repression strength of 0.698. With TCCCGCCAAGTCCCTGAGA the TetR repression strength was 0.389. In the case of TCCCGTATAGTCGGGGAGA, the TetR repression strength is reported as 0.216. TCCCTGCTAGTGGTGGAGA showed a TetR repression strength of 0.404. In the case of TCCCTGCTAGTGGAGGAGA, the TetR repression strength is reported as 1.14. TCCCTTTCAGTAGGGGAGA gave a TetR repression strength of 0.194. Work on TCCCTACCAGTGATCGAGA yielded a TetR repression strength of 0.593. TCCCGAATAGTATCAGAGA gave a TetR repression strength of 0.207. In the case of TCCCTCTAAGTTATAGAGA, the TetR repression strength is reported as 0.703. For TCCCAGTCAGTCGGGGAGA, the TetR repression strength was 0.776. For TCCCCTGTAGTCGGGGAGA, the TetR repression strength was 0.858. With TCCCACCGAGTAGGCGAGA the TetR repression strength was 0.166. In the case of TCCCGGCCAGTTGTTGAGA, the TetR repression strength is reported as 0.199. In the case of TCCCCAGGAGTCGGCGAGA, the TetR repression strength is reported as 0.237. TCCCGTGCAGTGACCGAGA was tested, and the TetR repression strength was 0.709. TCCCAGCAAGTCATGGAGA was tested, and the TetR repression strength was 0.401. TCCCTATGAGTTATAGAGA was tested, and the TetR repression strength was 0.439. TCCCGAGAAGTCCATGAGA was tested, and the TetR repression strength was 0.207. TCCCAGCTAGTGACGGAGA showed a TetR repression strength of 0.226. TCCCTGTCAGTACAGGAGA showed a TetR repression strength of 0.118. In the case of TCCCAACAAGTGGATGAGA, the TetR repression strength is reported as 0.243. With TCCCACGCAGTAGGTGAGA the TetR repression strength was 0.138. With TCCCCCATAGTCAGGGAGA the TetR repression strength was 0.312. Work on TCCCAGGCAGTCGGTGAGA yielded a TetR repression strength of 0.213. TCCCGGGCAGTCGTGGAGA was tested, and the TetR repression strength was 0.285. TCCCGTGTAGTTGCAGAGA showed a TetR repression strength of 0.976. TCCCGTGAAGTGGGCGAGA showed a TetR repression strength of 0.0935. Sequence TCCCTGCCAGTCTGCGAGA has a TetR repression strength of 0.24. Work on TCCCGAAGAGTTGTTGAGA yielded a TetR repression strength of 0.233. In the case of TCCCGGGAAGTCCGCGAGA, the TetR repression strength is reported as 0.144. Sequence TCCCCAAGAGTCTTGGAGA has a TetR repression strength of 0.193. TCCCTATCAGTGCGTGAGA gave a TetR repression strength of 0.546. For TCCCTATCAGTTACAGAGA, the TetR repression strength was 0.707. TCCCTTCTAGTTCTGGAGA was tested, and the TetR repression strength was 0.402. TCCCAATAAGTGAAAGAGA gave a TetR repression strength of 0.688. Sequence TCCCTCTCAGTTAGTGAGA has a TetR repression strength of 0.339. TCCCTTTCAGTGTTAGAGA gave a TetR repression strength of 0.459. Sequence TCCCTAGTAGTTGTGGAGA has a TetR repression strength of 0.283. TCCCCAGGAGTGTCTGAGA was tested, and the TetR repression strength was 0.273. In the case of TCCCTATCAGTCCGAGAGA, the TetR repression strength is reported as 0.324. TCCCCATCAGTTCCGGAGA gave a TetR repression strength of 0.207. TCCCTCCGAGTAGGCGAGA gave a TetR repression strength of 0.745. Sequence TCCCTATGAGTGCTTGAGA has a TetR repression strength of 0.335. TCCCAACTAGTCGTCGAGA gave a TetR repression strength of 0.214. TCCCCCCTAGTGGACGAGA gave a TetR repression strength of 0.178. For TCCCGAGGAGTGCCAGAGA, the TetR repression strength was 0.547. Sequence TCCCTCTCAGTGTGGGAGA has a TetR repression strength of 0.234. TCCCGCCGAGTCGAGGAGA was tested, and the TetR repression strength was 0.36.
